Data as given in PubChem BioAssay (NCI).
About 83,000 compounds went through this panel and 20% of them were active in at least one assay; those are over-represented in the sample as a whole.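 96-well plates, one dose, 48 hours. Percent growth reported; active if below 10.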 A number with no mark means an inactive call. Calls of active or inactive are those of the source.

Key:
Test in all cases: NCI-60 one-dose screen, 48 h (100 = growth as untreated, 0 = no growth, -100 = all killed)
Details in all cases: 10 µM unless noted
T-47D breast = tested on: T-47D breast
BT-549 breast = tested on: BT-549 breast
MDA-MB-435 melanoma = tested on: MDA-MB-435 melanoma
SW-620 colon = tested on: SW-620 colon
HCT-116 colon = tested on: HCT-116 colon
HCC-2998 colon = tested on: HCC-2998 colon
KM12 colon = tested on: KM12 colon
MCF7 breast = tested on: MCF7 breast

Structure (SMILES)	growth (T-47D breast)	growth (BT-549 breast)	growth (MDA-MB-435 melanoma)	growth (SW-620 colon)	growth (HCT-116 colon)	growth (HCC-2998 colon)	growth (KM12 colon)	growth (MCF7 breast)
Cn1c(NCCc2ccc(O)c(O)c2)nc2c1c(=O)n(Cc1ccc(Cl)c(Cl)c1)c(=O)n2C	58%	67.1%	73%	76.5%	64.8%	90.6%	71.9%	–
COc1cc(-c2nn(-c3ccc(C)cc3)cc2C(=O)O)ccc1O	89.5%	103%	87.3%	103%	99.7%	92.5%	64.7%	–
CNc1ccc(-c2cc(=O)oc3ccc(Cl)cc23)cc1	66.8%	21.8%	-11.5% (active)	23.3%	10%	31.6%	15%	–
CCn1c(Cc2ccccc2Nc2c(Cl)cccc2Cl)nnc1SCC(=O)NN1C(=O)/C(=C/c2cc(OC)c(O)c(OC)c2)SC1=S	24.4%	50%	-46.5% (active)	21.2%	11.5%	56.9%	18%	–
Cc1cc(N2CCOCC2)nc(NCc2cc(Nc3ccnc4cc(Cl)ccc34)ccc2F)n1	-34.9% (active)	-37.7% (active)	-79.5% (active)	-69.9% (active)	-78.4% (active)	-69% (active)	-61.9% (active)	–
CCOc1cc2c(cc1OCC)C(c1cc(OC)c(O)cc1Cl)NCC2 (centres undefined)	85.4%	102%	77.5%	99.3%	76.3%	63.2%	88.9%	–
CC[C@@H]1O[C@H](O[C@@H](c2cnc[nH]2)[C@H](NC(=O)c2nc([C@H](CC(N)=O)NC[C@@H](N)C(N)=O)nc(N)c2C)C(=O)N[C@H](C)[C@H](O)[C@H](C)C(=O)N[C@@H](C(=O)NCCc2nc(-c3nc(C(=O)NCCCCN=C(N)N)cs3)cs2)[C@@H](C)O)[C@H](O[C@@H]2O[C@H](CO)[C@H](O)[C@H](OC(N)=O)[C@@H]2O)[C@H](C)[C@@H]1C	57.4%	78.3%	81.9%	68.1%	37%	69.7%	57.9%	–
O=C1c2c(O)cc(O)cc2-c2c(-c3ccc(O)cc3)oc3cc(O)cc1c23	8.47% (active)	50.8%	52.9%	45.3%	32.5%	–	58.3%	33.2%
c1ccc2[nH]c(-c3ccc(Nc4nc(N5CCCC5)nc5[nH]ncc45)cc3)nc2c1	-52.6% (active)	59.7%	-76.6% (active)	-64.1% (active)	-71.8% (active)	–	-32.6% (active)	-21.5% (active)
CC[C@]1(O)C[C@@H]2CN(CCc3c([nH]c4ccccc34)[C@@](C(=O)OC)(c3cc4c(cc3OC)N(C)[C@H]3[C@@](O)(C(N)=O)[C@H](O)[C@]5(CC)[C@@H]6C[C@@H]6CN6CC[C@]43[C@@H]65)C2)C1	92.9%	11.5%	-40% (active)	26.7%	6.89% (active)	24.9%	11.9%	–
O=C(N/N=C/c1c[nH]c2ccccc12)c1cc(-c2ccccc2)on1	77.2%	90.3%	94.8%	102%	90.6%	92.9%	92.3%	–
CC[C@@H](C(=O)[C@@H](C)[C@@H](O)[C@H](C)[C@@H]1O[C@@H]([C@@H](CC)C(=O)O)CC[C@@H]1C)[C@H]1OC2(C=C[C@@H](O)[C@]3(CC[C@@](C)([C@H]4CC[C@](O)(CC)[C@H](C)O4)O3)O2)[C@H](C)C[C@@H]1C (some centres undefined)	27.2%	-12.3% (active)	-76.2% (active)	16.2%	12%	10.7%	12.2%	–
CC(=O)Nc1ccc(S(=O)(=O)Nc2cccc(-c3nc(-c4ccc(NC(=O)c5cccnc5)cc4Cl)no3)c2)cc1	14%	33.3%	6.69% (active)	29.5%	30.4%	69.1%	28.7%	–
O=S(=O)(Nc1ccc(Br)c(Cl)c1)c1ccc(-c2cnc(C3CC3)o2)cc1	30.9%	38.3%	-17.1% (active)	19.3%	19.5%	45.9%	33.8%	–
CC(C)(C)N1CCC1CN (centres undefined)	96.3%	118%	104%	104%	99.5%	–	107%	126%
C=C(C)C(=O)Nc1ccc(NC(C)C)cc1	100%	156%	117%	105%	105%	–	109%	146%

Structure (SMILES)	growth (T-47D breast)	growth (BT-549 breast)	growth (MDA-MB-435 melanoma)	growth (SW-620 colon)	growth (HCT-116 colon)	growth (HCC-2998 colon)	growth (KM12 colon)	growth (MCF7 breast)
COc1cccc2c1C(=O)c1c(O)c3c(c(O)c1C2=O)C[C@](O)(C(=O)CO)C[C@H]3O[C@@H]1C[C@@H](NC(=O)CCCN(C)C2(c3ccc(F)cc3)CC3CCC2C3)[C@H](O)[C@@H](C)O1 (some centres undefined)	81.2%	58.6%	-88.3% (active)	-78.5% (active)	-90.1% (active)	–	-77.8% (active)	-59% (active)
COc1ccc2nc(NC(=O)CSc3nnc4n3S(=O)(=O)c3ccccc3N4c3ccccc3)sc2c1	93.7%	83.7%	97.8%	107%	87.9%	–	97.4%	82.3%
C=CCSSC1N=CNc2nc[nH]c21 (centres undefined)	22.8%	47%	25.5%	35.8%	14.5%	44.2%	52.5%	–
Cc1ccc(C2Oc3ccccc3C3CC(c4cccs4)=NN32)cc1 (centres undefined)	94.7%	86.6%	103%	102%	99.9%	98.7%	94.3%	–
C(=N/Nc1ncc(-c2cc3cc(-c4ccccc4)ccc3o2)s1)/c1cccs1	100%	110%	95.9%	99.7%	91.5%	100%	97%	–
CC(=O)O[C@H]1C(=O)[C@@]2(C)[C@H]([C@H](OC(=O)c3ccccc3)[C@]3(O)C[C@H](OC(=O)[C@H](OC(=O)CCC(=O)OC4CCC(S/N=C(N)/N=C(\N)N(C)C)CC4)[C@@H](NC(=O)c4ccccc4)c4ccccc4)C(C)=C1C3(C)C)[C@]1(OC(C)=O)CO[C@@H]1C[C@@H]2O (some centres undefined)	46.7%	35.9%	5.75% (active)	41.7%	6.14% (active)	–	10.7%	19.3%
C=CC(=O)Nc1cccc(-c2nc(SC)nc(Nc3cccc(OC)c3)c2C#N)c1	38.5%	45.4%	43.4%	89.1%	54.4%	82.3%	87.9%	–
COc1ccc2c(c1)O/C(=C\c1cccc(OCC(=O)Nc3nc4c(s3)CCCC4)c1)C2=O	58.4%	105%	83.1%	89.1%	77.7%	–	82%	86.1%
CC(C)n1c(/C=C/[C@@H](O)C[C@@H](O)CC(=O)O)c(-c2ccc(F)cc2)c2ccccc21	72.7%	60.6%	55.8%	72.9%	22.1%	77.7%	87.5%	–
NCCNc1nc(Nc2ccc(-c3nc4ccccc4[nH]3)cc2)c2cn[nH]c2n1	60.8%	80.2%	94%	28.4%	14.9%	–	25.2%	39.2%
C=C1c2nc3ccccc3n2C=C(c2ccc(Cl)cc2)N1Cc1ccc(OC)cc1	48%	97.8%	97.9%	92.7%	63.5%	80.4%	95.4%	–
COc1ccc(C(=O)COc2ccc(/C=C3\COc4ccc(OC)cc4C3=O)cc2)cc1	84.9%	77.6%	77.1%	80.2%	64%	–	68.4%	34.2%
Fc1ccc2[nH]cc(SSc3c[nH]c4ccc(F)cc34)c2c1	27.5%	39.6%	46.2%	91.2%	25.3%	–	24.3%	32.2%
CC[C@H]1OC(=O)[C@H](C)[C@@H](O[C@H]2C[C@@](C)(OC)[C@@H](O)[C@H](C)O2)[C@H](C)[C@@H](O[C@@H]2O[C@H](C)C[C@H](N(C)C)[C@H]2O)[C@](C)(O)C[C@H](C)CN(C)[C@H](C)[C@@H](O)[C@]1(C)O	108%	98.4%	96.9%	84.2%	90.3%	95.9%	95.4%	–
CCCCCCN(CCCCCC)C(=N)c1ccnc2ccccc12	88.1%	73.8%	61.8%	59.8%	31.2%	-59.9% (active)	71.1%	–
Cc1cc(C)nc(SC2=C(Nc3cccc(Cl)c3C)C(=O)N(Cc3ccccc3)C2=O)n1	37.1% [30 µM]	48.1% [30 µM]	42.1% [30 µM]	65.4% [30 µM]	44.1% [30 µM]	–	53.2% [30 µM]	30.7% [30 µM]
